The values that follow come from PubChem BioAssay AID887 (National Center for Advancing Translational Sciences (NCATS), 2007).

Each structure is given as a SMILES string. Screen size: about 74,000 compounds; about 1,100 (1.5%) were called active. Entries that show only a call come without a potency. Roughly 5% stayed inconclusive and do not appear here. Calls follow the shape of the dose curve; as a rule, active = well fitted inhibition curve with a large enough effect; inconclusive = small, poorly fitted or top-dose-only effect; inactive = no such curve, though single readings can be large or run the other way. Only a selection was taken, and actives are over-represented in it overall.
Potency is read from the fitted curve at half-maximal effect.

This test deals with Polyunsaturated fatty acid lipoxygenase ALOX15 (Homo sapiens) (UniProt P16050). Briefly: qHTS Assay for Inhibitors of 15-hLO (15-human lipoxygenase). Also: nearly all actives have a fitted effect of over 55% in size. The note with it: purified 15hLO-1, xylenol orange hydroperoxide absorbance; series mostly up to 57.1 µM. Put shortly: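 Quantitative HTS in 25 mM Hepes pH 7.5 containing 0.01% Triton X-100: human 15hLO-1 at 40 nM, arachidonic acid at 50 uM, 6 min turnover. Product quantified via ferrous oxidation/xylenol orange, 573:405 nm absorbance ratio.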
Sequence of Polyunsaturated fatty acid lipoxygenase ALOX15 (Homo sapiens) (P16050 whole entry, looked up): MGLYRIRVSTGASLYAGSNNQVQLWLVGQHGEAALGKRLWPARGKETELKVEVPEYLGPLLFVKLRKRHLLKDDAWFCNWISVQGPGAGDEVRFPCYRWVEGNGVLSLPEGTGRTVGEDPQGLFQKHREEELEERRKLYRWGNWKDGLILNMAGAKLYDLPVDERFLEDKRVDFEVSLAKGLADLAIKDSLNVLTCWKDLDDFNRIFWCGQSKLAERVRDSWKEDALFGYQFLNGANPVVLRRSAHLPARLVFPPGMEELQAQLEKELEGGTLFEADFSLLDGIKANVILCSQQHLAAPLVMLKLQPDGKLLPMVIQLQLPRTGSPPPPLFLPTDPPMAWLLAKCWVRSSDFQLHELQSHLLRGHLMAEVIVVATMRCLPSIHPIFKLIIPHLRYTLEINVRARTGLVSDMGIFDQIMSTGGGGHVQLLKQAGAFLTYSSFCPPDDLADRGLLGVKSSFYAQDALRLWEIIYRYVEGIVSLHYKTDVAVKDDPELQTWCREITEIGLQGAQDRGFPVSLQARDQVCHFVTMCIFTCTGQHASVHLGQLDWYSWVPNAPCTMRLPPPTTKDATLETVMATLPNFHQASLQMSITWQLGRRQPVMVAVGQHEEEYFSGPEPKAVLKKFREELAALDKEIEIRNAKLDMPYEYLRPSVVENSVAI
Regarding `CC[C@@H]1Cc2cc(O)ccc2C2=C1c1ccc(O)cc1C[C@H]2CC`, the Potency was 10 µM (active).
For `COc1c(C)cccc1C(=O)Nc1cc(Cl)ccc1N1CCOCC1`, the activity change, negative = inhibition result was “inactive”.
With `O=C(Nn1cnc2ccccc2c1=O)c1ccc(F)cc1Cl`, the activity change, negative = inhibition entry is “inactive”.
For `COc1ccc(COC(=O)N/N=C2/C[C@@H](O)[C@@H](O)[C@@H]3[C@@H]4C(=O)N([C@@H](C)c5ccccc5)C(=O)[C@H]4CC[C@@H]23)cc1`, the activity change, negative = inhibition was 7.99% [at 11.4 µM] (inactive).
Same read-out and setting: in the case of `O=C(NCCc1ccc2c(c1)OCCO2)c1cc2ccccc2o1` it was “inactive”; in that of `CC(=O)Oc1c2c(c3c(c1CC=C(C)C)O[C@@]14C(=CC5CC1C(C)(C)OC4(C/C=C(\C)C(=O)O)C5=O)C3=O)OC(C)(CCC=C(C)C)C=C2` (some centres undefined), “inactive”.
As for `CCCCc1nc2ccccc2c(=O)n1NC(=O)c1c(O)c2cccc3c2n(c1=O)CC3`, the activity change, negative = inhibition result is “inactive”.
As to `CCCCC(=O)Nc1ccc2c(c1)OCCO2`, the activity change, negative = inhibition entry is “inactive”.
On the same count and under the same terms, the value for `C/C(O)=C\c1nc(=O)c2c(C)cc(C)nc2n1-c1ccccc1` was “inactive”; that for `O=C(O)[C@@H](O)Cc1ccccn1` was 2.76% [at 11.4 µM] (inactive).
In the case of `Clc1ccc(CSc2nnc([C@@H]3CCCN3)o2)cc1`, the activity change, negative = inhibition entry was “inactive”.
With `CC(=O)N1CCN(c2ccc(NCc3ccc(C(C)C)cc3)cc2)CC1`, the Potency is 12.6 µM (active).
For `Cc1cc(C)c2nc(N3CCCC3)c(C#N)cc2c1`, the Potency was 2 µM (active).
As for `CC(C)NC(=O)N1CCC2(CC1)CCN(C(=O)c1cccn1C)CC2`, the activity change, negative = inhibition entry is “inactive”.
For the molecule `CC(C)=CCC/C(C)=C/CC/C(C)=C/CC/C(C)=C/CO`, the activity change, negative = inhibition entry is “inactive”.
For the molecule `COc1ccc2[nH]c(=O)c(CN(Cc3nnnn3CCc3ccccc3)CC3CCCO3)cc2c1` (centres undefined), the Potency is 1.26 µM (active).
`C[C@@H](c1ccccc1)N1C(=O)[C@H]2[C@H]3[C@H](O)[C@H](O)C/C(=N/OC[C@@H](O)COCc4ccco4)[C@@H]3CC[C@@H]2C1=O`: the activity change, negative = inhibition was 0.315% [at 11.4 µM] (inactive).
Regarding `CC(=O)OC1CCC2(O)CC1(C)CCC1C2CC1(C)C` (centres undefined), the activity change, negative = inhibition result is “inactive”.
For the molecule `Cn1c(COc2ccc(Cl)cc2)nc2ccccc2c1=O`, the Potency is 25.1 µM (active).
Take `Nc1cc(=O)nc(SCc2ccccc2)n1Cc1ccco1`: the activity change, negative = inhibition result was “inactive”.
In the case of `COC1C[C@@H](O[C@@H]2C(C)C(=O)OC(C)C(C)C(O)C(C)C(=O)[C@@]3(CO3)CC(C)C(OC3OC(C)CC(N(C)C)C3O)C2C)OC(C)[C@@H]1O` (some centres undefined), the activity change, negative = inhibition entry was “inactive”.
For `Cc1ccc2oc(=O)ccc2c1`, the activity change, negative = inhibition result was “inactive”.
`CN1CC(=O)N=C1N`: the activity change, negative = inhibition result was “inactive”.
Take `C=CCSc1nc2c(c(=O)[nH]1)C(C(C)C)C(C#N)=C(N)O2` (centres undefined): the activity change, negative = inhibition result is “inactive”.
Consider `CC1O[C@@H](Oc2c(-c3ccc(O)c(O)c3)oc3cc(O)cc(O)c3c2=O)C(O)C(O)C1O` (some centres undefined), for which the activity change, negative = inhibition entry is “inactive”.
On to `CCC1(C)CC(=O)NC1=O` (centres undefined), for which the activity change, negative = inhibition result was “inactive”.
Regarding `Oc1ccc2c(c1)OCC1c3cc4c(cc3OC21)OCO4` (centres undefined), the activity change, negative = inhibition entry was “inactive”.
Consider `COc1cc(C(=O)Nc2oc(-c3ccccc3)c(-c3ccccc3)c2C#N)cc(OC)c1OC`, for which the activity change, negative = inhibition result was “inactive”.
Consider `CC(C)Cn1c(CCC(=O)O)ccc1-c1cccs1`, for which the activity change, negative = inhibition entry was “inactive”.
For `c1cnn(-c2cc(N3CCOCC3)ncn2)c1`, the activity change, negative = inhibition result was “inactive”.
`CCCc1[nH]nc2c1C(c1ccc(Br)s1)C(C#N)=C(N)O2` (centres undefined): the Potency is 15.8 µM (active).
On to `O=C(CSc1nnc(-c2ccco2)n1-c1ccccc1)NCCc1ccccc1`, for which the Potency is 6.31 µM (active).
Take `COC(=O)C1=C(C)Nc2ncnn2C1c1ccco1` (centres undefined): the activity change, negative = inhibition result is “inactive”.
Take `Cc1cc(C)cc(N(C(C)C(=O)Nc2c(C)n(C)n(-c3ccccc3)c2=O)S(C)(=O)=O)c1` (centres undefined): the activity change, negative = inhibition entry was “inactive”.
In the case of `COc1c2c(cc3occ(-c4ccc5c(c4)OCO5)c(=O)c13)OC(C)(C)C=C2`, the activity change, negative = inhibition entry is “inactive”.
Regarding `Cc1cccc(-c2cc(=O)c3cc(C)ccc3o2)c1`, the activity change, negative = inhibition result is “inactive”.
With `COc1c(C(C)C)oc2cc3oc(=O)ccc3cc12`, the activity change, negative = inhibition result is “inactive”.
For the molecule `Cc1ccc(C2CC(c3cccc(C)c3)n3nc(N)nc3N2)cc1` (centres undefined), the activity change, negative = inhibition result was “inactive”.
On to `N#Cc1c(N)sc2c1CCN(C(=O)OCc1ccccc1)C2`, for which the Potency is 15.8 µM (active).
On to `Cc1cc(C)cc(C#CC2C=CC(Oc3ccc(C4CCCC4)cc3)C(CO)O2)c1` (centres undefined), for which the activity change, negative = inhibition is -14.1% [at 11.4 µM] (inactive).
On to `C#CCC(C(=O)OC)(C(=O)OC)C(C[N+](=O)[O-])c1ccccc1` (centres undefined), for which the activity change, negative = inhibition is -3.59% [at 11.4 µM] (inactive).
Still for that read-out and setting: in the case of `Cc1c(NC(=O)c2cccnc2)c(=O)n(-c2ccccc2)n1C` it was “inactive”; in that of `CC1(C)OC2CC3C4CCC5=CC(=O)CCC5(C)C4(F)C(O)CC3(C)[C@]2(C(=O)CCl)O1` (some centres undefined), “inactive”.
For the molecule `CC1CCc2c(sc3c2C2=NS(=O)(=O)CCN2C=N3)C1` (centres undefined), the activity change, negative = inhibition result was “inactive”.
